# Measurements from the supplement of paper PMC6411743.
# ± gives the standard deviation of the averaged measurements. Targets with the largest changes are over-represented here; the source holds about 6,500 in all.
# Key:
# Assay in all cases: NP40-soluble protein abundance relative to vehicle (solubility fold change) (ratio); higher = more soluble protein in presence of ATP
# [1] = target: T1, A6NG45|Q13162 (UniProt Q13162)
# T1 sequence (whole entry): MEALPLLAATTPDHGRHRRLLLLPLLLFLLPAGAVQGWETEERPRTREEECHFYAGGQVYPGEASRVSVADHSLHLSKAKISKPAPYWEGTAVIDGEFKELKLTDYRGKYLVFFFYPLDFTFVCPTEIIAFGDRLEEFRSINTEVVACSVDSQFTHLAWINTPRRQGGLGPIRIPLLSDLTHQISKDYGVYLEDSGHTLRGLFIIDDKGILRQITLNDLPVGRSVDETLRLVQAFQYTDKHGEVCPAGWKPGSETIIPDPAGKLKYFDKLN
# How it was run: (§1)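 Data come from three independent experiments in which Dounce-homogenised Jurkat crude lysate was treated at eight concentrations from 0.1 to 10 mM. Treatment ran 10 min at room temperature and then 3 min at 37 °C, after which 0.8% NP40 and benzonase were added for 60 min at 4 °C before ultracentrifugation. The supernatant underwent TMT labelling and LC-MS/MS, and vsn-normalised intensities were expressed as fold change against the detergent-processed vehicle in each replicate.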
# [2] = target: T2, E7ET89|Q86UW9|Q86UW9-2 (UniProt Q86UW9)
# T2 sequence (whole entry): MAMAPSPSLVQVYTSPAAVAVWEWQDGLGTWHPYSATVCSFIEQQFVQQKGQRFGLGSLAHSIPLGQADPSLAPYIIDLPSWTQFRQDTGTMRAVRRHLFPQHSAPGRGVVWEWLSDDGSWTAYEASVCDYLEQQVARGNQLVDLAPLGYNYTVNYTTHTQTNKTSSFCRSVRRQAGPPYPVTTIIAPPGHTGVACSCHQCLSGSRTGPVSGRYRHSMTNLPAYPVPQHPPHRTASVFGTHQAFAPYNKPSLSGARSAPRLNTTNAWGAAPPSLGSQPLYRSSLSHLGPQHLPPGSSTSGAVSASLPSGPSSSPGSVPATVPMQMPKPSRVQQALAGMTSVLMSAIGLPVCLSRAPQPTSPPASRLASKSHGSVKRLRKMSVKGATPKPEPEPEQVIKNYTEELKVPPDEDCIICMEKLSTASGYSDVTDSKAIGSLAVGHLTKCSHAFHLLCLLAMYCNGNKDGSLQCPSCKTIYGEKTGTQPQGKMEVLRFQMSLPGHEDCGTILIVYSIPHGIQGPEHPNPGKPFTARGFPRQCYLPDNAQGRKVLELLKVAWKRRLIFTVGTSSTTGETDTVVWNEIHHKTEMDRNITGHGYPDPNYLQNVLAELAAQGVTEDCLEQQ
# How it was run: as §1
# [3] = target: T3, F5GY05|A0A0D9SEJ5|Q96EK7 (UniProt Q96EK7)
# T3 sequence (whole entry): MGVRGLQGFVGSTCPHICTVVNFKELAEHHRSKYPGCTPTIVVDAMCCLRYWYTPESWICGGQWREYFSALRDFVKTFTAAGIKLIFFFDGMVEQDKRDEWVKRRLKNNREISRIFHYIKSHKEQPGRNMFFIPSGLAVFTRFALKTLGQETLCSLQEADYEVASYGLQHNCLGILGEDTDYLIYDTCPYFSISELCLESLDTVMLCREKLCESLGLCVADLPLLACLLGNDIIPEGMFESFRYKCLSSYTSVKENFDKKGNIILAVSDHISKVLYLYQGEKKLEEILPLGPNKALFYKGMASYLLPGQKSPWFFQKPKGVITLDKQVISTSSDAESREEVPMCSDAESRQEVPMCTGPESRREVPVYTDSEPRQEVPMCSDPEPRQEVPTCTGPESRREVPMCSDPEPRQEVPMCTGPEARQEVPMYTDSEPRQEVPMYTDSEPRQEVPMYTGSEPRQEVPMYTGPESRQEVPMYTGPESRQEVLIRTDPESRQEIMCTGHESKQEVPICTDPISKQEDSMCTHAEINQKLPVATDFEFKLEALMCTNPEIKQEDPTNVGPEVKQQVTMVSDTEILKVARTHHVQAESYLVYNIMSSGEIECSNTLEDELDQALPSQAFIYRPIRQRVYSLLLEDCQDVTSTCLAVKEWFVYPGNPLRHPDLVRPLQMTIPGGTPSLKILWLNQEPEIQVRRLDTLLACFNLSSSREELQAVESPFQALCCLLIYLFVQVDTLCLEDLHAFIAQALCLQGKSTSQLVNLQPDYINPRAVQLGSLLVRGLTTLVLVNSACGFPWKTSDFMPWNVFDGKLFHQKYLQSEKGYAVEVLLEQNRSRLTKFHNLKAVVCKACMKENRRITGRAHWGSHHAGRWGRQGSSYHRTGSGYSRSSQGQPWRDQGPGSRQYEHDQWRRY
# How it was run: as §1
# [4] = target: T4, F5H514|O95267|O95267-2 (UniProt O95267)
# T4 sequence (whole entry): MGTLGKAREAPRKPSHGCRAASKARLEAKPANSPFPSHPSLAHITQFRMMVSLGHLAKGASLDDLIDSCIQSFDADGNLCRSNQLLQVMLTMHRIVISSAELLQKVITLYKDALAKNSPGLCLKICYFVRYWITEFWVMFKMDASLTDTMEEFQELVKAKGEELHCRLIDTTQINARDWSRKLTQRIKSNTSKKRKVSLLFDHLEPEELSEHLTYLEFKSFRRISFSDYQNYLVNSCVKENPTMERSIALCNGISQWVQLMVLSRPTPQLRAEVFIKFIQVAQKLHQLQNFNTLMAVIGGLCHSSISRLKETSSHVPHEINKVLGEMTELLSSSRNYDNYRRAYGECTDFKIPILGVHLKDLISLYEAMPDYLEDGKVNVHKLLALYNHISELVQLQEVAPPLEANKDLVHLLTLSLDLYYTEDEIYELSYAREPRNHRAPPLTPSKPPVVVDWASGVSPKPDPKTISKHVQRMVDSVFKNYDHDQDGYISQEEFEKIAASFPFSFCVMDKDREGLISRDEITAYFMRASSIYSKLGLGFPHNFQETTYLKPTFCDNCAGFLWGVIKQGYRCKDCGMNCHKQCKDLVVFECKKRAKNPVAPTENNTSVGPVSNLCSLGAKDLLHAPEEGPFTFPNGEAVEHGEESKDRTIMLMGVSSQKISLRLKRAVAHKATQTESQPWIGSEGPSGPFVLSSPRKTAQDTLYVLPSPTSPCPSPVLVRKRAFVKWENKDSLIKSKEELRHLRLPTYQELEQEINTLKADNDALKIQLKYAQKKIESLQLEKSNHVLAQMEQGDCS
# How it was run: as §1
smiles,measurement,setting,value
Nc1ncnc2c1ncn2[C@@H]1O[C@H](COP(=O)(O)OP(=O)(O)OP(=O)(O)O)[C@@H](O)[C@H]1O [adenosine triphosphate],NP40-soluble protein abundance,[1]; concentration: 1mM,1.07 ± 0.057
same,NP40-soluble protein abundance,[1]; concentration: 2mM,1.01 ± 0.042
same,NP40-soluble protein abundance,[1]; concentration: 4mM,0.975 ± 0.041
same,NP40-soluble protein abundance,[1]; concentration: 6mM,0.953 ± 0.07
same,NP40-soluble protein abundance,[1]; concentration: 8mM,1.03 ± 0.034
same,NP40-soluble protein abundance,[1]; concentration: 10mM,0.992 ± 0.033
same,NP40-soluble protein abundance,[2]; concentration: 1mM,0.936 ± 0.2
same,NP40-soluble protein abundance,[2]; concentration: 2mM,1.09 ± 0.15
same,NP40-soluble protein abundance,[2]; concentration: 4mM,1.05 ± 0.11
same,NP40-soluble protein abundance,[2]; concentration: 6mM,1.04 ± 0.039
same,NP40-soluble protein abundance,[2]; concentration: 8mM,1.03 ± 0.086
same,NP40-soluble protein abundance,[2]; concentration: 10mM,1.04 ± 0.035
same,NP40-soluble protein abundance,[3]; concentration: 1mM,1.03 ± 0.013
same,NP40-soluble protein abundance,[3]; concentration: 2mM,1.0493 ± 0.001
same,NP40-soluble protein abundance,[3]; concentration: 4mM,1.07 ± 0.017
same,NP40-soluble protein abundance,[3]; concentration: 6mM,1.06 ± 0.06
same,NP40-soluble protein abundance,[3]; concentration: 8mM,1.07 ± 0.02
same,NP40-soluble protein abundance,[3]; concentration: 10mM,1.08 ± 0.052
same,NP40-soluble protein abundance,[4]; concentration: 1mM,1.04 ± 0.12
same,NP40-soluble protein abundance,[4]; concentration: 2mM,1.09 ± 0.046
same,NP40-soluble protein abundance,[4]; concentration: 4mM,1.19 ± 0.15
same,NP40-soluble protein abundance,[4]; concentration: 6mM,1.21 ± 0.13
same,NP40-soluble protein abundance,[4]; concentration: 8mM,1.14 ± 0.065
same,NP40-soluble protein abundance,[4]; concentration: 10mM,1.24 ± 0.15
